In PubChem BioAssay AID720519 (National Center for Advancing Translational Sciences (NCATS), 2013):
Records with an inconclusive call do not appear. Activity calls are given as the source filed them. The call rests on the fitted dose curve; in most records, active means well fitted activation curve with a large enough effect; inconclusive means small, poorly fitted or top-dose-only effect; inactive means flat fitted curve, though single readings scatter.

Experiment: qHTS for Inhibitors of Cell Surface uPA Generation: Confirmatory Assay for Cherry-picked Compounds; further: 0% is about no effect
Conditions: cell surface uPA activity generation, qHTS confirmation; series mostly up to 115 µM; inhibition: at the top concentration
How it was run: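 RAW 264.7 cells at 4000/well, incubated overnight, then treated with compounds. After 24 h at 37 C, viability was read by ATPlite luminescence. An increase in signal indicates blocked uPA-dependent LF entry.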

SMILES | inhibition
COc1cc(C(=O)N/N=C(\Cc2ncc[nH]2)c2ccccc2)cc(OC)c1OC | 0.667% (inactive)
Cn1cc(SCC(=O)Nc2nccs2)c2ccccc21 | -2.65% (inactive)
COC(=O)C(CCSC)NC(=O)Cn1ncc2c(=O)oc3ccccc3c21 (configuration not stated) | 0.519% (inactive)
CCCCn1c(N)c(N(CCC(C)C)C(=O)c2sc3nc4n(c(=O)c3c2C)CCC4)c(=O)[nH]c1=O | 6.8% (inactive)
CS(=O)(=O)c1ccc(Cl)c(NC(=O)COC(=O)CNC(=O)c2cccs2)c1 | -0.838% (inactive)
O=c1[nH]c2c(s1)C(c1ccc(O)cc1)C1C3CCC(C3)C1S2 (configuration not stated) | 4.53% (inactive)
C[n+]1c2cc(N)ccc2cc2ccc(N)cc21 | -3.52% (inactive)
O=C(COC(=O)c1cc([N+](=O)[O-])ccc1NCCO)NCc1cccs1 | -1.09% (inactive)
O=C1CCCc2ccccc2N1Cc1ccc(F)cc1 | -2.34% (inactive)
COc1ccc(-c2cc3nc(-c4ccccc4)cc(N4CCCC(O)C4)n3n2)cc1 (configuration not stated) | 2.53% (inactive)
COc1cc(CCC(=O)OCC(=O)Nc2ccc(C)cc2Br)cc(OC)c1OC | -1.75% (inactive)
Cn1nc(C(C)(C)C)c([N+](=O)[O-])c1C(=O)N1CCOCC1 | -1.01% (inactive)
C[C@H](CO)N1C[C@H](C)[C@@H](CN(C)C(=O)Nc2ccccc2)Oc2ccc(NC(=O)Cn3cnnn3)cc2C1=O | -0.16% (inactive)
CC1CN(C(=O)CCC(=O)NCc2ccccc2)c2ccccc2S1 (configuration not stated) | 0.274% (inactive)
C/C(=N\NC(=O)c1ccccc1)c1c(C)[nH]n(-c2ccccc2)c1=O | -3.44% (inactive)
COc1cc2cc(CN(CCN3CCOCC3)C(=O)Nc3ccc(F)cc3)c(=O)[nH]c2cc1OC | -0.841% (inactive)
Cc1[nH]c2ccc(C(=O)OC(C)C(=O)NC3CCCCC3C)cc2c1C (configuration not stated) | -3.36% (inactive)
COc1ccc(OC)c(S(=O)(=O)N2CCC(NC(=O)c3ccccc3)CC2)c1 | 1.52% (inactive)
C=CCOC(=O)C1=C[C@@H](c2coc3ccccc3c2=O)C[C@@H](OCc2ccc(CO)cc2)O1 | -1.97% (inactive)
COc1ccccc1C(=O)NCc1ccccc1 | -2.97% (inactive)
Cc1ccc2nc(Nc3ccc(Cl)cc3)c3nncn3c2c1 | 1.44% (inactive)
CCC(NC(=S)NCc1ccc(F)cc1)c1ccccc1 (configuration not stated) | -0.172% (inactive)
